Values joined by “and” are separate entries in the source; they are usually repeats but may differ in a detail not shown here. Equal entries are not always repeated. Out of some 5,500 compounds screened, about 2,000 (36%) were called active. Roughly 18% stayed inconclusive and do not appear here. No stated cut-off is given here; in the data, active means normalized growth mostly below about 0.91 (no sharp cut-off); inconclusive means no clear call, values can overlap the other calls; inactive means mostly above about 0.92. The list shows a part of the results.
Experiment: chemical genetic growth profiling, strain panel (AID 1159580);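 further: tested at 20 µM; growth read once vehicle control cultures reached saturation at 30 °C; 1 = growth at the plate median or of vehicle wells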
Settings: growth OD

Measured: normalized growth

CNC1(C)C2CCC(C2)C1(C)C (stereo unspecified)
inactive: S. cerevisiae deletion strains, locus YJR075W, strain HOC1, stronger effect = lower value 1 and 1.01 | S. cerevisiae deletion strains, locus YKL009W, strain mrt4, stronger effect = lower value 1.03 | S. cerevisiae deletion strains, locus YKL068W, stronger effect = lower value 0.989 | S. cerevisiae deletion strains, locus YKL085W, strain MDH1 (second series), stronger effect = lower value 1.02 | S. cerevisiae deletion strains, locus YKL085W, strain MDH1, stronger effect = lower value 1.02 | S. cerevisiae deletion strains, locus YKL160W, strain elf1, stronger effect = lower value 0.97 | S. cerevisiae deletion strains, locus YKL190W, strain CNB1, stronger effect = lower value 0.977 | S. cerevisiae deletion strains, locus YKR001C, strain vps1, stronger effect = lower value 0.997 | S. cerevisiae deletion strains, locus YKR026C, strain gcn3, stronger effect = lower value 1 | S. cerevisiae deletion strains, locus YKR091W, strain srl3, stronger effect = lower value 1 | S. cerevisiae deletion strains, locus YLL001W, strain dnm1, stronger effect = lower value 0.948 | S. cerevisiae deletion strains, locus YLL026W, stronger effect = lower value 0.996 | S. cerevisiae deletion strains, locus YLL041C, strain sdh2, stronger effect = lower value 0.988 | S. cerevisiae deletion strains, locus YLR027C, strain aat2, stronger effect = lower value 0.996 | S. cerevisiae deletion strains, locus YLR039C, strain RIC1, stronger effect = lower value 0.959 | S. cerevisiae deletion strains, locus YLR058C, strain SHM2, stronger effect = lower value 0.979 | S. cerevisiae deletion strains, locus YLR102C, strain apc9, stronger effect = lower value 0.981 | S. cerevisiae deletion strains, locus YLR113W, strain HOG1, stronger effect = lower value 0.934 | S. cerevisiae deletion strains, locus YLR221C, strain rsa3, stronger effect = lower value 0.976 | S. cerevisiae deletion strains, locus YLR258W, strain gsy2, stronger effect = lower value 1.02 | S. cerevisiae deletion strains, locus YLR262C, strain YPT6 (second series), stronger effect = lower value 1 | S. cerevisiae deletion strains, locus YLR262C, strain YPT6, stronger effect = lower value 0.934 | S. cerevisiae deletion strains, locus YLR268W, strain sec22, stronger effect = lower value 0.965 | S. cerevisiae deletion strains, locus YLR320W, strain mms22, stronger effect = lower value 0.982 | S. cerevisiae deletion strains, locus YLR330W, strain CHS5, stronger effect = lower value 0.987 | S. cerevisiae deletion strains, locus YLR342W, strain FKS1 (second series), stronger effect = lower value 1.08 | S. cerevisiae deletion strains, locus YLR342W, strain FKS1, stronger effect = lower value 0.99 | S. cerevisiae deletion strains, locus YLR357W, strain rsc2, stronger effect = lower value 0.987 | S. cerevisiae deletion strains, locus YLR370C, strain arc18, stronger effect = lower value 0.989 | S. cerevisiae deletion strains, locus YLR371W, strain rom2, stronger effect = lower value 1.01 | S. cerevisiae deletion strains, locus YLR384C, strain iki3, stronger effect = lower value 1 | S. cerevisiae deletion strains, locus YLR418C, strain cdc73, stronger effect = lower value 0.909 | S. cerevisiae deletion strains, locus YML016C, strain PPZ1, stronger effect = lower value 0.993 | S. cerevisiae deletion strains, locus YML032C, strain rad52, stronger effect = lower value 1.03 | S. cerevisiae deletion strains, locus YML120C, strain ndi1, stronger effect = lower value 0.979 | S. cerevisiae deletion strains, locus YML124C, strain tub3, stronger effect = lower value 0.995 | S. cerevisiae deletion strains, locus YMR058W, strain fet3, stronger effect = lower value 0.995 | S. cerevisiae deletion strains, locus YMR078C, strain ctf18, stronger effect = lower value 0.999 | S. cerevisiae deletion strains, locus YMR125W, strain sto1, stronger effect = lower value 0.987 | S. cerevisiae deletion strains, locus YMR129W, stronger effect = lower value 0.998 | S. cerevisiae deletion strains, locus YMR205C, strain PFK2, stronger effect = lower value 0.983 | S. cerevisiae deletion strains, locus YMR223W, strain ubp8, stronger effect = lower value 1.04 | S. cerevisiae deletion strains, locus YMR231W, strain pep5, stronger effect = lower value 0.998 | S. cerevisiae deletion strains, locus YMR263W, strain SAP30, stronger effect = lower value 0.966 and 1 | S. cerevisiae deletion strains, locus YMR307W, strain GAS1, stronger effect = lower value 1.06 | S. cerevisiae deletion strains, locus YNL067W, strain RPL9B, stronger effect = lower value 0.976 | S. cerevisiae deletion strains, locus YNL071W, strain lat1, stronger effect = lower value 0.993 | S. cerevisiae deletion strains, locus YNL128W, strain TEP1, stronger effect = lower value 0.946 and 1.02 | S. cerevisiae deletion strains, locus YNL153C, strain GIM3, stronger effect = lower value 0.962 | S. cerevisiae deletion strains, locus YNL175C, strain NOP13, stronger effect = lower value 0.998 | S. cerevisiae deletion strains, locus YNL183C, strain NPR1, stronger effect = lower value 0.971 | S. cerevisiae deletion strains, locus YNL197C, strain WHI3, stronger effect = lower value 1.02 | S. cerevisiae deletion strains, locus YNL209W, strain ssb2, stronger effect = lower value 0.992 | S. cerevisiae deletion strains, locus YNL224C, strain SQS1, stronger effect = lower value 1.01 | S. cerevisiae deletion strains, locus YNL233W, strain BNI4, stronger effect = lower value 0.98 | S. cerevisiae deletion strains, locus YNL248C, strain rpa49, stronger effect = lower value 0.982 | S. cerevisiae deletion strains, locus YNL250W, strain rad50, stronger effect = lower value 0.995 | S. cerevisiae deletion strains, locus YNL271C, strain bni1, stronger effect = lower value 0.996 | S. cerevisiae deletion strains, locus YNL298W, strain CLA4, stronger effect = lower value 0.99 | S. cerevisiae deletion strains, locus YNL307C, strain MCK1, stronger effect = lower value 0.999 | S. cerevisiae deletion strains, locus YNL322C, strain KRE1 (second series), stronger effect = lower value 1 | S. cerevisiae deletion strains, locus YNL322C, strain KRE1, stronger effect = lower value 0.978 | S. cerevisiae deletion strains, locus YNR049C, strain mso1, stronger effect = lower value 0.996 | S. cerevisiae deletion strains, locus YNR052C, strain pop2, stronger effect = lower value 0.992 | S. cerevisiae deletion strains, locus YOL006C, strain TOP1, stronger effect = lower value 0.951 | S. cerevisiae deletion strains, locus YOL012C, strain htz1 0.652 | S. cerevisiae deletion strains, locus YOL147C, strain pex11, stronger effect = lower value 0.996 | S. cerevisiae deletion strains, locus YOR001W, strain rrp6, stronger effect = lower value 0.964 | S. cerevisiae deletion strains, locus YOR061W, strain CKA2, stronger effect = lower value 0.958 | S. cerevisiae deletion strains, locus YOR069W, strain VPS5, stronger effect = lower value 0.993 | S. cerevisiae deletion strains, locus YOR070C, strain gyp1, stronger effect = lower value 0.997 | S. cerevisiae deletion strains, locus YOR080W, strain dia2, stronger effect = lower value 0.999 | S. cerevisiae deletion strains, locus YOR083W, strain WHI5 (second series), stronger effect = lower value 1.01 | S. cerevisiae deletion strains, locus YOR083W, strain WHI5, stronger effect = lower value 0.978 | S. cerevisiae deletion strains, locus YOR106W, strain vam3, stronger effect = lower value 0.987 | S. cerevisiae deletion strains, locus YOR136W, strain idh2, stronger effect = lower value 1.01 | S. cerevisiae deletion strains, locus YOR144C, strain elg1, stronger effect = lower value 0.99 | S. cerevisiae deletion strains, locus YOR184W, strain ser1, stronger effect = lower value 1.05 | S. cerevisiae deletion strains, locus YOR265W, strain rbl2, stronger effect = lower value 0.989 | S. cerevisiae deletion strains, locus YOR270C, strain vph1, stronger effect = lower value 0.991 | S. cerevisiae deletion strains, locus YOR290C, strain snf2, stronger effect = lower value 0.958 | S. cerevisiae deletion strains, locus YOR316C, strain cot1, stronger effect = lower value 0.985 | S. cerevisiae deletion strains, locus YPL051W, strain arl3, stronger effect = lower value 0.999 | S. cerevisiae deletion strains, locus YPL055C, strain LGE1, stronger effect = lower value 0.935 | S. cerevisiae deletion strains, locus YPL078C, strain atp4, stronger effect = lower value 0.983 | S. cerevisiae deletion strains, locus YPL106C, strain sse1, stronger effect = lower value 0.979 | S. cerevisiae deletion strains, locus YPL240C, strain hsp82, stronger effect = lower value 0.989 | S. cerevisiae deletion strains, locus YPL241C, strain CIN2, stronger effect = lower value 1 | S. cerevisiae deletion strains, locus YPL256C, strain CLN2, stronger effect = lower value 0.946 | S. cerevisiae deletion strains, locus YPR119W, strain clb2, stronger effect = lower value 0.993 | S. cerevisiae deletion strains, locus YPR141C, strain kar3, stronger effect = lower value 0.968 | S. cerevisiae deletion strains, locus YPR163C, strain tif3, stronger effect = lower value 0.991 | S. cerevisiae deletion strains, locus YPR167C, strain met16, stronger effect = lower value 0.983 | S. cerevisiae deletion strains, strain wtn01, stronger effect = lower value 0.974 | S. cerevisiae strains, strain wild type, stronger effect = lower value 0.991
active: S. cerevisiae deletion strains, locus YOR231W, strain MKK1, stronger effect = lower value 0.824

Source: PubChem BioAssay AID1159580 (chemical genetic matrix, 2015)
